In PubChem BioAssay AID1259313 (Sanford-Burnham Center for Chemical Genomics, 2017):
The campaign covered roughly 340,000 compounds. About 8,500 (2.5%) were called active.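 How the source made its calls: active means melting temperature shift of at least 10% of the positive control shift, at one fixed dose; inactive means the rest.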 The list comes from a sample in which actives are over-represented; it also holds similar structures and randomly drawn compounds.

test system: Glutamate receptor ionotropic, NMDA 3A (GRIN3A) ligand-binding domain; assay: NR3A LBD thermal stabilization by compounds – biophysical, differential scanning fluorimetry, uHTS, primary screen (AID 1259313); settings: at 25 µM, active compounds read high, 0% = protein alone, 100% = glycine-bound protein

Compound | Tm shift relative to glycine control
Fc1ccc(NC(=S)N2CCc3[nH]c4ccccc4c3C2)cc1 | 13.3% (active)
CC1=NN(C(N)=S)C(=O)C1N=Nc1cc(Cl)ccc1Cl (stereo unspecified) | 8.72% (inactive)
O=C(CCS(=O)(=O)c1ccc(Br)cc1)NCCc1ccc(Cl)cc1 | 0.18% (inactive)
O=[N+]([O-])c1ccc(N=NNc2ccc([N+](=O)[O-])cc2)cc1 | 4.69% (inactive)
O=C(COC(=O)c1cc(=O)[nH]c2ccccc12)Nc1nc(-c2cccc(Br)c2)cs1 | 10.6% (active)
Cc1ccc(NC(=O)Cn2cnc3c(OCc4ccccc4)ncnc32)cc1C | -1.41% (inactive)
Cc1cc(O)cc(O)c1C(=O)Cc1cnn(-c2ccccc2)c1 | 13.1% (active)
CCc1nc(Nc2ccc(NC(C)=O)cc2)c2oc3ccccc3c2n1 | 10% (active)
Cc1cc(NC(=O)C(C)SCC(=O)Nc2cccc(S(=O)(=O)N3CCCCCC3)c2)no1 (stereo unspecified) | -1.57% (inactive)
CC12CCC(C(=O)N3CCN(c4ncccn4)CC3)(c3nc4ccccc4nc31)C2(C)C (stereo unspecified) | -1.28% (inactive)
C=C(C)CNC(=S)/N=c1\scc(C)n1CC | 0.78% (inactive)
Cc1ccc(NC(=O)CN(C)Cc2ccc(F)cc2)c([N+](=O)[O-])c1 | 12.7% (active)
COc1ccc(S(=O)(=O)N2CCOCC2)cc1NC(=O)CSc1nnc(NC2CC2)s1 | 1.84% (inactive)
Cc1ccc(/C=N/NC(=O)CN2CCN(Cc3ccccc3)CC2)s1 | -1.47% (inactive)
OC(CNCc1ccc(Cl)c(Cl)c1)c1ccccc1 (stereo unspecified) | 2.04% (inactive)
CCOC(=O)c1c(-c2ccccc2)oc2ccc(OCC(=O)NN)cc12 | 0.51% (inactive)
O=C(Nc1ccc(NC(=O)c2ccc3c(c2)OCO3)cc1)c1cccc(Cl)c1 | 4.36% (inactive)
Cc1ccc(NC(=O)CSCC(=O)N2CCOCC2)cc1 | 1.21% (inactive)
CCC(Oc1ccccc1C)C(=O)Nc1ccc(S(=O)(=O)Nc2cc(C)on2)cc1 (stereo unspecified) | 3.83% (inactive)
O=C(CC(c1ccccc1)c1ccccc1)NCC(O)c1ccc([N+](=O)[O-])cc1 (stereo unspecified) | -6.68% (inactive)
O=C(COC(=O)CCc1c[nH]c(=O)[nH]1)Nc1ccccc1Cl | 1.15% (inactive)

Compound | Tm shift relative to glycine control
O=C(Cc1cccs1)N/N=C/c1ccc(OCc2ccccc2)cc1 | 2.17% (inactive)
COc1ccc(NC(=O)CCCC2CCCCC2)c(OC)c1 | 2.43% (inactive)
Cc1ccc(-n2nc3ccc(NC(=O)/C=C/c4ccco4)cc3n2)cc1C | 32.1% (active)
Cc1cc([N+](=O)[O-])ccc1NC(=O)c1ccc(NC(=O)C(C)C)cc1 | 13.6% (active)
Cc1c(C(=O)Nc2ccccc2Cl)oc2ccc(S(=O)(=O)N3CCC4(CC3)OCCO4)cc12 | -0.83% (inactive)
COc1cc(CC(=O)NCc2cccs2)cc(OC)c1OC | 2.82% (inactive)
O=C(O)c1cscn1 | -2.23% (inactive)
N#C/C(C(=S)Nc1ccccc1)=C1/NN=C(N2CCOCC2)N1c1ccccc1 | 1.45% (inactive)
C=CCn1c(SCc2ccc(Cl)c(Cl)c2)nnc1C(CO)NC(=O)c1ccc(OC)cc1 (stereo unspecified) | -6.08% (inactive)
CC(=O)c1ccc(S(=O)(=O)NC2CC(=O)N(c3ccc4c(c3)OCCO4)C2)cc1 (stereo unspecified) | 15.5% (active)
Cc1cccc(NC(=O)Nc2cccc(Oc3c(F)c(F)c(F)c(F)c3F)c2)c1 | 29.1% (active)
Cc1cc(C)c(C(=O)CSc2nc(C)cc(=O)[nH]2)c(C)c1 | -3.2% (inactive)
Cc1ccc(NC(=S)Nc2ccc(F)cc2)cc1 | -4.68% (inactive)
CC(C)=CCc1c(O)c(CC=C(C)C)c2occ(-c3ccc(O)cc3)c(=O)c2c1O | 31.4% (active)
COc1cccc(N(Cc2nnc3n2CCCCC3)C(=O)Nc2ccccc2F)c1 | 0.08% (inactive)
O=C(O)CSc1c2c(nc3cc(C(=O)Nc4cccc(C(F)(F)F)c4)ccc13)CCCC2 | -1.44% (inactive)
COc1ccc(NC(=O)c2ccccc2CC[N+](=O)[O-])cc1 | 1.34% (inactive)
COc1cccc(NC(=O)CSc2nnc(-c3cccnc3)o2)c1 | -0.43% (inactive)
O=C(Nc1ccc(N2CCN(C(=O)C3CC3)CC2)cc1)c1cccs1 | 0.36% (inactive)
O=C1CC(Cc2ccccc2)C(=O)N1c1ccc(Cl)cn1 (stereo unspecified) | 1.69% (inactive)
CC(=O)Nc1ccc(-c2csc(NC(=O)Nc3ccccc3)n2)cc1 | 26.9% (active)

Compound | Tm shift relative to glycine control
Cc1cccc(N=C2NC(=O)CS2)c1C | 5.95% (inactive)
O=C(NC(=O)c1cc(OCC(F)(F)F)ccc1OCC(F)(F)F)Nc1ccccc1 | -0.36% (inactive)
COCc1[nH][nH]c(=O)c1C=Nc1ccc(F)cc1F | -2.69% (inactive)
COc1cccc(OC)c1C(=O)OCC(=O)/C(C#N)=C(\C)N | -2% (inactive)
CCN(CC(=O)Nc1c(F)cccc1F)C(=O)CN1c2cccc3cccc(c23)S1(=O)=O | -0.42% (inactive)
O=C(CCC(=O)Nc1ccccc1)N/N=C/c1ccccc1F | 0.57% (inactive)
Cc1cc(=O)oc2cc(OCCC[n+]3ccccc3)ccc12 | -1.47% (inactive)
COc1ccc([C@H]2CC(=O)C=C(/C=C/c3ccccc3)C2)cc1 | -0.08% (inactive)
Cc1sc2ncnc(N3CCC(C(=O)Nc4nc5ccc(Cl)cc5s4)CC3)c2c1C | 7.43% (inactive)
COc1ccc(C(=O)N2CCC(C(=O)Nc3cccc(C)c3)CC2)cc1OC | -0.09% (inactive)
CCN(CC)CCCNC(=O)c1cn(C)c2ccc(S(=O)(=O)N(C)C3CCCCC3)cc2c1=O | -1.61% (inactive)
COc1cc(OC)cc(C(=O)NC(C(=O)N2CCC2)C(C)C)c1 (stereo unspecified) | -1.01% (inactive)
CC1=NN(c2ccc(Cl)c(C(=O)O)c2)C(=O)/C1=C/c1ccc(-c2ccccc2[N+](=O)[O-])o1 | 31.1% (active)
O=C(NC(Nc1nc2ccc([N+](=O)[O-])cc2s1)(C(F)(F)F)C(F)(F)F)c1ccccc1 | 6.26% (inactive)
CCc1ccccc1N(CC(=O)NCC1CCCO1)C(=O)CCC(=O)Nc1nccs1 (stereo unspecified) | -2.76% (inactive)
C#CCOCCOCCOCCNc1nc(N2CCN(C(=O)Cn3cc(CCO)nn3)CC2)nc(N2CCN(C(=O)Cn3cc(CCCN=C(N)N)nn3)CC2)n1 | 0% (inactive)
COc1ccc(CC(=O)NCc2nnc(SCC(=O)Nc3nccs3)n2C)cc1 | 0.45% (inactive)
COc1cc(OC)c(C(=O)Nc2ccccc2-c2ccccc2)cc1OC | 11.5% (active)
CC1CN(S(=O)(=O)c2ccc(C(=O)Nc3sccc3C(N)=O)cc2)CC(C)O1 (stereo unspecified) | -4.29% (inactive)
